# Positions count from the first letter of the chain named.
# Assays:
# Assay in all cases: yeast three-hybrid, YBZ-1, SC-Leu-His + 0.5 mM 3-AT, 4 days
# Settings in all cases: tags: N-Gal4 AD-HA kept; label: inside an RPR1-promoter hybrid RNA with tandem MS2 sites; ssRNA
# PUM1 PUF domain R1-RLQ = PUM1 PUF domain R1-RLQ (Homo sapiens, UniProt Q14671 828-1176, S863R;R864L)
# Outline: (§1)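 Sequencing with Illumina followed PCR amplification of the repeat regions from transformants grown four days on SC-Leu (input) or SC-Leu-His + 0.5 mM 3-AT (selection). The transformants were strain YBZ-1 with a LexA–MS2 coat fusion and a HIS3 reporter, carrying Pumilio-1 PUF domain libraries and matching RNA elements. The interaction score is the log change in variant frequency from input to selection, computed in log2 with a pseudocount of 1 for absent variants.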
# PUM1 PUF domain R5-RRG = PUM1 PUF domain R5-RRG (Homo sapiens, UniProt Q14671 828-1176, C1007R;Q1011G)
# Outline: as §1
# PUM1 PUF domain R6-VWT = target: T1, PUM1 PUF domain R6-VWT (Homo sapiens, UniProt Q14671 828-1176, N1043V;Y1044W;Q1047T)
# T1 sequence: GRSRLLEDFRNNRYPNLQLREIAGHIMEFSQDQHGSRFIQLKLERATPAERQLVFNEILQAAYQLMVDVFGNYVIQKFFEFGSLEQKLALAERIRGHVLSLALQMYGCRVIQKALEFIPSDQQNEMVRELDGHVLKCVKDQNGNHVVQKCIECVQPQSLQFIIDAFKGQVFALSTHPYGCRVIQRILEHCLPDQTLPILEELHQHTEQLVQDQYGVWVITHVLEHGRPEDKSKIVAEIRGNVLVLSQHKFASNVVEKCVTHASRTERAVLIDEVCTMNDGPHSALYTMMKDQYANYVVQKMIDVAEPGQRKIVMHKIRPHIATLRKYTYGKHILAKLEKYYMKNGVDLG
# Outline: as §1
# PUM1 PUF domain R6-IFT = target: T2, PUM1 PUF domain R6-IFT (Homo sapiens, UniProt Q14671 828-1176, N1043I;Y1044F;Q1047T)
# T2 sequence: T1 sequence with V216I, W217F
# Outline: as §1
# PUM1 PUF domain R6-EWL = target: T3, PUM1 PUF domain R6-EWL (Homo sapiens, UniProt Q14671 828-1176, N1043E;Y1044W;Q1047L)
# T3 sequence: T1 sequence with V216E, T220L
# Outline: as §1
# PUM1 PUF domain R5-SHL = PUM1 PUF domain R5-SHL (Homo sapiens, UniProt Q14671 828-1176, C1007S;R1008H;Q1011L)
# Outline: as §1
# PUM1 PUF domain R3-YYG = PUM1 PUF domain R3-YYG (Homo sapiens, UniProt Q14671 828-1176, C935Y;R936Y;Q939G)
# Outline: as §1
# PUM1 PUF domain R4-LRC = PUM1 PUF domain R4-LRC (Homo sapiens, UniProt Q14671 828-1176, N971L;H972R;Q975C)
# Outline: as §1
# PUM1 PUF domain R8-IYR = PUM1 PUF domain R8-IYR (Homo sapiens, UniProt Q14671 828-1176, N1122I;Q1126R)
# Outline: as §1
# PUM1 PUF domain R5-RFC = PUM1 PUF domain R5-RFC (Homo sapiens, UniProt Q14671 828-1176, C1007R;R1008F;Q1011C)
# Outline: as §1
# PUM1 PUF domain R6-RFV = target: T4, PUM1 PUF domain R6-RFV (Homo sapiens, UniProt Q14671 828-1176, N1043R;Y1044F;Q1047V)
# T4 sequence: T1 sequence with V216R, W217F, T220V
# Outline: as §1
# PUM1 PUF domain R3-CNE = PUM1 PUF domain R3-CNE (Homo sapiens, UniProt Q14671 828-1176, R936N;Q939E)
# Outline: as §1
# PUM1 PUF domain R4-PFG = PUM1 PUF domain R4-PFG (Homo sapiens, UniProt Q14671 828-1176, N971P;H972F;Q975G)
# Outline: as §1
# PUM1 PUF domain R5-RKP = PUM1 PUF domain R5-RKP (Homo sapiens, UniProt Q14671 828-1176, C1007R;R1008K;Q1011P)
# Outline: as §1
# PUM1 PUF domain R5-RCK = PUM1 PUF domain R5-RCK (Homo sapiens, UniProt Q14671 828-1176, C1007R;R1008C;Q1011K)
# Outline: as §1
# PUM1 PUF domain R5-KRH = PUM1 PUF domain R5-KRH (Homo sapiens, UniProt Q14671 828-1176, C1007K;Q1011H)
# Outline: as §1
# PUM1 PUF domain R3-TQE = PUM1 PUF domain R3-TQE (Homo sapiens, UniProt Q14671 828-1176, C935T;R936Q;Q939E)
# Outline: as §1
# PUM1 PUF domain R2-LFI = PUM1 PUF domain R2-LFI (Homo sapiens, UniProt Q14671 828-1176, N899L;Y900F;Q903I)
# Outline: as §1
# PUM1 PUF domain R4-EYR = PUM1 PUF domain R4-EYR (Homo sapiens, UniProt Q14671 828-1176, N971E;H972Y;Q975R)
# Outline: as §1
# PUM1 PUF domain R7-RSC = PUM1 PUF domain R7-RSC (Homo sapiens, UniProt Q14671 828-1176, S1079R;N1080S;E1083C)
# Outline: as §1
sequence,measurement,setting,value
GGCUAGAACUAGUGGAUCCCCCGGCGCCCGGCGGCUCGAGCCCGGGUAAGUGUAAAUUGUCUGCAUGCCGCCGGGCGCCAUGCCUGCAGGUCGACUCUAGAAAACAUG,binding signal,PUM1 PUF domain R1-RLQ,4.94 log2 enrichment (interaction score)
GGCUAGAACUAGUGGAUCCCCCGGCGCCCGGCGGCUCGAGCCCGGGUAAGUGUGAAUAGUCUGCAUGCCGCCGGGCGCCAUGCCUGCAGGUCGACUCUAGAAAACAUG,binding signal,PUM1 PUF domain R5-RRG,1.66 log2 enrichment (interaction score)
GGCUAGAACUAGUGGAUCCCCCGGCGCCCGGCGGCUCGAGCCCGGGUAAGUGAAAAUAGUCUGCAUGCCGCCGGGCGCCAUGCCUGCAGGUCGACUCUAGAAAACAUG,binding signal,PUM1 PUF domain R6-VWT,6.13 log2 enrichment (interaction score)
same,binding signal,PUM1 PUF domain R6-IFT,4.79 log2 enrichment (interaction score)
same,binding signal,PUM1 PUF domain R6-EWL,7.27 log2 enrichment (interaction score)
GGCUAGAACUAGUGGAUCCCCCGGCGCCCGGCGGCUCGAGCCCGGGUAAGUGUAAAUCGUCUGCAUGCCGCCGGGCGCCAUGCCUGCAGGUCGACUCUAGAAAACAUG,binding signal,PUM1 PUF domain R1-RLQ,5.58 log2 enrichment (interaction score)
GGCUAGAACUAGUGGAUCCCCCGGCGCCCGGCGGCUCGAGCCCGGGUAAGUGUAAAUAGUCUGCAUGCCGCCGGGCGCCAUGCCUGCAGGUCGACUCUAGAAAACAUG,binding signal,PUM1 PUF domain R5-RRG,2.29 log2 enrichment (interaction score)
same,binding signal,PUM1 PUF domain R6-VWT,1.67 log2 enrichment (interaction score)
same,binding signal,PUM1 PUF domain R5-SHL,2.34 log2 enrichment (interaction score)
same,binding signal,PUM1 PUF domain R3-YYG,4.58 log2 enrichment (interaction score)
same,binding signal,PUM1 PUF domain R4-LRC,4.01 log2 enrichment (interaction score)
same,binding signal,PUM1 PUF domain R8-IYR,4.7 log2 enrichment (interaction score)
same,binding signal,PUM1 PUF domain R5-RFC,3.35 log2 enrichment (interaction score)
same,binding signal,PUM1 PUF domain R6-RFV,3.56 log2 enrichment (interaction score)
same,binding signal,PUM1 PUF domain R3-CNE,2.27 log2 enrichment (interaction score)
same,binding signal,PUM1 PUF domain R4-PFG,6.55 log2 enrichment (interaction score)
GGCUAGAACUAGUGGAUCCCCCGGCGCCCGGCGGCUCGAGCCCGGGUAAGUGUCAAUAGUCUGCAUGCCGCCGGGCGCCAUGCCUGCAGGUCGACUCUAGAAAACAUG,binding signal,PUM1 PUF domain R5-RKP,3.3 log2 enrichment (interaction score)
same,binding signal,PUM1 PUF domain R5-RRG,4.19 log2 enrichment (interaction score)
same,binding signal,PUM1 PUF domain R5-RCK,4.05 log2 enrichment (interaction score)
same,binding signal,PUM1 PUF domain R5-SHL,0.12 log2 enrichment (interaction score)
same,binding signal,PUM1 PUF domain R5-KRH,4.38 log2 enrichment (interaction score)
same,binding signal,PUM1 PUF domain R5-RFC,5.11 log2 enrichment (interaction score)
GGCUAGAACUAGUGGAUCCCCCGGCGCCCGGCGGCUCGAGCCCGGGUAAGUGUUAAUAGUCUGCAUGCCGCCGGGCGCCAUGCCUGCAGGUCGACUCUAGAAAACAUG,binding signal,PUM1 PUF domain R5-RRG,4.55 log2 enrichment (interaction score)
same,binding signal,PUM1 PUF domain R5-SHL,2.85 log2 enrichment (interaction score)
GGCUAGAACUAGUGGAUCCCCCGGCGCCCGGCGGCUCGAGCCCGGGUAAGUGUAAGUAGUCUGCAUGCCGCCGGGCGCCAUGCCUGCAGGUCGACUCUAGAAAACAUG,binding signal,PUM1 PUF domain R3-YYG,6.37 log2 enrichment (interaction score)
same,binding signal,PUM1 PUF domain R3-CNE,3.08 log2 enrichment (interaction score)
same,binding signal,PUM1 PUF domain R3-TQE,2.29 log2 enrichment (interaction score)
GGCUAGAACUAGUGGAUCCCCCGGCGCCCGGCGGCUCGAGCCCGGGUAAGUGUAAAAAGUCUGCAUGCCGCCGGGCGCCAUGCCUGCAGGUCGACUCUAGAAAACAUG,binding signal,PUM1 PUF domain R2-LFI,4.64 log2 enrichment (interaction score)
GGCUAGAACUAGUGGAUCCCCCGGCGCCCGGCGGCUCGAGCCCGGGUAAGUGUACAUAGUCUGCAUGCCGCCGGGCGCCAUGCCUGCAGGUCGACUCUAGAAAACAUG,binding signal,PUM1 PUF domain R4-PFG,6.74 log2 enrichment (interaction score)
same,binding signal,PUM1 PUF domain R4-EYR,1.63 log2 enrichment (interaction score)
GGCUAGAACUAGUGGAUCCCCCGGCGCCCGGCGGCUCGAGCCCGGGUAAGUCUAAAUAGUCUGCAUGCCGCCGGGCGCCAUGCCUGCAGGUCGACUCUAGAAAACAUG,binding signal,PUM1 PUF domain R7-RSC,2.75 log2 enrichment (interaction score)
GGCUAGAACUAGUGGAUCCCCCGGCGCCCGGCGGCUCGAGCCCGGGUAAGUGUAUAUAGUCUGCAUGCCGCCGGGCGCCAUGCCUGCAGGUCGACUCUAGAAAACAUG,binding signal,PUM1 PUF domain R4-PFG,7.12 log2 enrichment (interaction score)
same,binding signal,PUM1 PUF domain R4-EYR,3.63 log2 enrichment (interaction score)
GGCUAGAACUAGUGGAUCCCCCGGCGCCCGGCGGCUCGAGCCCGGGUAAGUGUAAAUGGUCUGCAUGCCGCCGGGCGCCAUGCCUGCAGGUCGACUCUAGAAAACAUG,binding signal,PUM1 PUF domain R1-RLQ,2.26 log2 enrichment (interaction score)
GGCUAGAACUAGUGGAUCCCCCGGCGCCCGGCGGCUCGAGCCCGGGUAAGCGUAAAUAGUCUGCAUGCCGCCGGGCGCCAUGCCUGCAGGUCGACUCUAGAAAACAUG,binding signal,PUM1 PUF domain R8-IYR,6.47 log2 enrichment (interaction score)

# — article PMC8384837, “Expanding the binding specificity for RNA recognition by a PUF domain”
